# What was measured:
# Assay in all cases: DAPPL (digital affinity profiling via proximity ligation, sequencing); 10 mM Tris-HCl pH 7.5, 50 mM NaCl, 1 mM DTT, 4% glycerol, room temperature, 30 min; GST-TFs on glutathione beads, 16-mer random dsDNA library, 0.1% formaldehyde crosslink after washing; high values mean tight binding
# [1] = target: T1, FEV (Homo sapiens, UniProt Q99581 1-238); details: protein: recombinant; tags: N-terminal GST; dsDNA, one strand shown
# T1 sequence: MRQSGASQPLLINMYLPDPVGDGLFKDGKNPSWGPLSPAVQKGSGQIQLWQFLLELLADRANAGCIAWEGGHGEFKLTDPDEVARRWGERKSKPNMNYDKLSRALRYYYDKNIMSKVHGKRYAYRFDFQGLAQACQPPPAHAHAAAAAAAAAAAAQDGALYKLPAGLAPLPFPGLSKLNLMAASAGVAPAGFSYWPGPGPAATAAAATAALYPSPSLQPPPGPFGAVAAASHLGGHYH
# How it was run: (§1)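 Each value of binding signal is a hexamer's read frequency for a factor divided by the same hexamer's frequency in the tag-only sample. Barcoded, bead-captured GST fusions of human transcription factors made in yeast were pooled with that sample and incubated with 200 nmole of a random double-stranded 16-mer DNA library in Tris/NaCl/DTT/glycerol buffer at room temperature for 30 min. Washing, 0.1% formaldehyde crosslinking, proximity ligation, PCR and Illumina NextSeq500 sequencing followed.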
# [2] = target: ETV5 (Homo sapiens, UniProt P41161 1-510); details: protein: recombinant; tags: N-terminal GST; dsDNA, one strand shown
# How it was run: as §1
# [3] = target: HSF1 (Homo sapiens, UniProt Q00613 1-529); details: protein: recombinant; tags: N-terminal GST; chain copies: 3; dsDNA, one strand shown
# How it was run: as §1
# [4] = target: T2, SPIC (Homo sapiens, UniProt Q8N5J4 1-248); details: protein: recombinant; tags: N-terminal GST; dsDNA, one strand shown
# T2 sequence: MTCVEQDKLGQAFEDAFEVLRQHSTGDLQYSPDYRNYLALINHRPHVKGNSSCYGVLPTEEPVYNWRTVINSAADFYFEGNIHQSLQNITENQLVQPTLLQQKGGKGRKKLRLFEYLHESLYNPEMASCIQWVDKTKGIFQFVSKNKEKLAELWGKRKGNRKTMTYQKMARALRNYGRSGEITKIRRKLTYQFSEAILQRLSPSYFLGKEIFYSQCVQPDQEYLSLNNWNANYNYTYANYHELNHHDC
# How it was run: as §1
# [5] = target: ELF4 (Homo sapiens, UniProt Q99607 1-663); details: protein: recombinant; tags: N-terminal GST; dsDNA, one strand shown
# How it was run: as §1
# [6] = target: T3, ELK4 (Homo sapiens, UniProt P28324-2 1-405); details: protein: recombinant; tags: N-terminal GST; dsDNA, one strand shown
# T3 sequence: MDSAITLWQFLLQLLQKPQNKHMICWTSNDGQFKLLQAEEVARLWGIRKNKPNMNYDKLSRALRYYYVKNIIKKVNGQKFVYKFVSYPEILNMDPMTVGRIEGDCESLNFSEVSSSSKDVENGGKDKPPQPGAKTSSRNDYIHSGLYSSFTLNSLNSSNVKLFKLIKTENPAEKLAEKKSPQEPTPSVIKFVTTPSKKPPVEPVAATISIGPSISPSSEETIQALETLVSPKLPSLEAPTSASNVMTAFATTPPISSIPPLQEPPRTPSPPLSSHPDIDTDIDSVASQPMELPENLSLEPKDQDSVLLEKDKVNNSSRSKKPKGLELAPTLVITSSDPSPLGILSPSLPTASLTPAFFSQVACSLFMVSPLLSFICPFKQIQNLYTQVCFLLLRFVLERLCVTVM
# How it was run: as §1
# [7] = target: T4, ETV2 (Homo sapiens, UniProt O00321 1-342); details: protein: recombinant; tags: N-terminal GST; dsDNA, one strand shown
# T4 sequence: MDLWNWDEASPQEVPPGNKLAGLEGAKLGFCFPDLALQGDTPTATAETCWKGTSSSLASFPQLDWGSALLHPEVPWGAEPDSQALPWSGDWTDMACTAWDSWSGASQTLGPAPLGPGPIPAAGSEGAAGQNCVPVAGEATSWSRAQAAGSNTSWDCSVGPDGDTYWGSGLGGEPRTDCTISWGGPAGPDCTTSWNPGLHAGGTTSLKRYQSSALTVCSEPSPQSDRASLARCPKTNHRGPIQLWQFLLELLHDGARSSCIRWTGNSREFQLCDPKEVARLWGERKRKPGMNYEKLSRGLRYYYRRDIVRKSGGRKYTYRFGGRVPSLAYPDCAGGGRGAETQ
# How it was run: as §1
# [8] = target: T5, ELF3 (Homo sapiens, UniProt P78545 1-371); details: protein: recombinant; tags: N-terminal GST; dsDNA, one strand shown
# T5 sequence: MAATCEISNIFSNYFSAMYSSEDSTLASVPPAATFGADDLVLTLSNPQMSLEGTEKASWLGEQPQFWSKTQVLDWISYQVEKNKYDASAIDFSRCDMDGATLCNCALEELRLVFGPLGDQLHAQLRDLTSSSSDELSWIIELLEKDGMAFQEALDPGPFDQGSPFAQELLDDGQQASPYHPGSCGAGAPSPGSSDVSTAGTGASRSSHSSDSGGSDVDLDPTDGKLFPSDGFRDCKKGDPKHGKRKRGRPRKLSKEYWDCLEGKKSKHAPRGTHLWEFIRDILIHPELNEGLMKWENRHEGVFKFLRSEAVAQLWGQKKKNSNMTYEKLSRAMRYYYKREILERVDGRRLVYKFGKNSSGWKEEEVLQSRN
# How it was run: as §1
# [9] = target: CRX (Homo sapiens, UniProt O43186 1-299); details: protein: recombinant; tags: N-terminal GST; dsDNA, one strand shown
# How it was run: as §1
# [10] = target: ETV1 (Homo sapiens, UniProt P50549 1-477); details: protein: recombinant; tags: N-terminal GST; dsDNA, one strand shown
# How it was run: as §1
# [11] = target: T6, ERF (Homo sapiens, UniProt P50548 1-548); details: protein: recombinant; tags: N-terminal GST; dsDNA, one strand shown
# T6 sequence: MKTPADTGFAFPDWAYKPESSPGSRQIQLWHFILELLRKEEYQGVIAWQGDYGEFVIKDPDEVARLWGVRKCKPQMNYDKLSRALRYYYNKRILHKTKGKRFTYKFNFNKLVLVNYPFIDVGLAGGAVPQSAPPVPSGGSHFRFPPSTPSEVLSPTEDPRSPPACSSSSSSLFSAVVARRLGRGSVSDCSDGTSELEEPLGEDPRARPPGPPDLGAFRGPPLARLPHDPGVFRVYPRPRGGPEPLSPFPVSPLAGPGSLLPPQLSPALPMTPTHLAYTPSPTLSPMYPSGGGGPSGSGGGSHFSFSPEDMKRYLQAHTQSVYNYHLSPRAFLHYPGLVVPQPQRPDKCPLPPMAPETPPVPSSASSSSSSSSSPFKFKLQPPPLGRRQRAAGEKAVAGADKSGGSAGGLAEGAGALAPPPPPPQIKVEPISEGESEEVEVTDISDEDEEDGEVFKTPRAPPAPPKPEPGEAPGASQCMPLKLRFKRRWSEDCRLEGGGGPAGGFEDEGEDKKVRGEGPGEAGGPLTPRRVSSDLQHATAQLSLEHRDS
# How it was run: as §1
# [12] = target: T7, ETV3L (Homo sapiens, UniProt Q6ZN32 1-361); details: protein: recombinant; tags: N-terminal GST; dsDNA, one strand shown
# T7 sequence: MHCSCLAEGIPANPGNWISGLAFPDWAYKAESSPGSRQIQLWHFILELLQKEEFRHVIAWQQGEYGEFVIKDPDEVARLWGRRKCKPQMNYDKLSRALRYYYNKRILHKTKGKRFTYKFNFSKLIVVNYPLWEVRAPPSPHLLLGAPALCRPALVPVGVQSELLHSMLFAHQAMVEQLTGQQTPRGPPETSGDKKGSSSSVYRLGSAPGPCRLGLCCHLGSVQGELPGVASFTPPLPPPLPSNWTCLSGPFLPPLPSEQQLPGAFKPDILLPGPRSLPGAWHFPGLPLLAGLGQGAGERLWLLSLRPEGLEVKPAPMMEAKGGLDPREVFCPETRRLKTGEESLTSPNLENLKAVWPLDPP
# How it was run: as §1
# [13] = target: T8, ETS2 (Homo sapiens, UniProt P15036 1-469); details: protein: recombinant; tags: N-terminal GST; dsDNA, one strand shown
# T8 sequence: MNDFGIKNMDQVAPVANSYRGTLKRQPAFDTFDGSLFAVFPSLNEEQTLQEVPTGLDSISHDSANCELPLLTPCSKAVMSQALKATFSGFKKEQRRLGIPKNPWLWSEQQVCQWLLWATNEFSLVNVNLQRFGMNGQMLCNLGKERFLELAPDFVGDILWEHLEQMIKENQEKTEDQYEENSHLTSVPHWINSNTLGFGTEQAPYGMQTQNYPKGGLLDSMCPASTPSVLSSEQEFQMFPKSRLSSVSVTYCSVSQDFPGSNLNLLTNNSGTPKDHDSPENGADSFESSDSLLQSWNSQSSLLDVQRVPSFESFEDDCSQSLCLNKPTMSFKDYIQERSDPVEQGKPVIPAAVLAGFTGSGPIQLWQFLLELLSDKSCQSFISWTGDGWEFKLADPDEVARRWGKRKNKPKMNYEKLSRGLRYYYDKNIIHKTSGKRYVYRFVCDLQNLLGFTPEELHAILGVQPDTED
# How it was run: as §1
# [14] = target: T9, SPDEF (Homo sapiens, UniProt O95238 1-335); details: protein: recombinant; tags: N-terminal GST; dsDNA, one strand shown
# T9 sequence: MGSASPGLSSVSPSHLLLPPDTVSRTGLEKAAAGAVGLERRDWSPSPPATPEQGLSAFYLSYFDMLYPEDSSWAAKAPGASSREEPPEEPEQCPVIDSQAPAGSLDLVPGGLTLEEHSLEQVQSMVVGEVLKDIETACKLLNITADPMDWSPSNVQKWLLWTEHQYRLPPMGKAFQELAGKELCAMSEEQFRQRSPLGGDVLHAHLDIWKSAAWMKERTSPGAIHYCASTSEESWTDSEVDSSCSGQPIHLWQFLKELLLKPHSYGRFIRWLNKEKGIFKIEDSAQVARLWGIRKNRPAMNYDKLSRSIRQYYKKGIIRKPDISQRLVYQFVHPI
# How it was run: as §1
# [15] = target: T10, ETV7 (Homo sapiens, UniProt Q9Y603 1-341); details: protein: recombinant; tags: N-terminal GST; dsDNA, one strand shown
# T10 sequence: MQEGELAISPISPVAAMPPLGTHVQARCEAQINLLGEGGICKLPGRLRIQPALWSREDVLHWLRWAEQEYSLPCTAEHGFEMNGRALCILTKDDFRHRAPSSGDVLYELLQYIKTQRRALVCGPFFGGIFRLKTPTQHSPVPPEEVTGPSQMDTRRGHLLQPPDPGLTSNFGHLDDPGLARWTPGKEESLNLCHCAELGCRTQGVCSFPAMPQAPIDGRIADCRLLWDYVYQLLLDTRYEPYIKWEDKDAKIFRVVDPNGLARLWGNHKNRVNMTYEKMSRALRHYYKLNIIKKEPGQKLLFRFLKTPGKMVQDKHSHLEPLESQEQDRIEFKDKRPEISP
# How it was run: as §1
# [16] = target: T11, ELF5 (Homo sapiens, UniProt Q9UKW6-2 1-255); details: protein: recombinant; tags: N-terminal GST; dsDNA, one strand shown
# T11 sequence: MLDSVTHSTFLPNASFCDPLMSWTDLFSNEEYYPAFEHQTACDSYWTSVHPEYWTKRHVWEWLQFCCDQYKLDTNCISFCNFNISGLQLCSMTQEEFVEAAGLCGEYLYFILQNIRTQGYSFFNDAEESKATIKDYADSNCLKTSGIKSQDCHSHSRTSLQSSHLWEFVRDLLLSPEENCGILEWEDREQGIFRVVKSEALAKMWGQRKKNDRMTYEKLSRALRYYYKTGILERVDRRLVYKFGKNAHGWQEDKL
# How it was run: as §1
# [17] = target: T12, ETV3 (Homo sapiens, UniProt P41162-2 1-143); details: protein: recombinant; tags: N-terminal GST; dsDNA, one strand shown
# T12 sequence: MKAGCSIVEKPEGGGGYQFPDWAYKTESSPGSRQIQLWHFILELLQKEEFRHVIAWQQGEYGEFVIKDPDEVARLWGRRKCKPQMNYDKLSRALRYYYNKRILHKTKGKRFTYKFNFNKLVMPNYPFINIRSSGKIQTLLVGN
# How it was run: as §1
# [18] = target: ETV6 (Homo sapiens, UniProt P41212 1-452); details: protein: recombinant; tags: N-terminal GST; dsDNA, one strand shown
# How it was run: as §1
# Chain of ETV6 (P41212 whole entry): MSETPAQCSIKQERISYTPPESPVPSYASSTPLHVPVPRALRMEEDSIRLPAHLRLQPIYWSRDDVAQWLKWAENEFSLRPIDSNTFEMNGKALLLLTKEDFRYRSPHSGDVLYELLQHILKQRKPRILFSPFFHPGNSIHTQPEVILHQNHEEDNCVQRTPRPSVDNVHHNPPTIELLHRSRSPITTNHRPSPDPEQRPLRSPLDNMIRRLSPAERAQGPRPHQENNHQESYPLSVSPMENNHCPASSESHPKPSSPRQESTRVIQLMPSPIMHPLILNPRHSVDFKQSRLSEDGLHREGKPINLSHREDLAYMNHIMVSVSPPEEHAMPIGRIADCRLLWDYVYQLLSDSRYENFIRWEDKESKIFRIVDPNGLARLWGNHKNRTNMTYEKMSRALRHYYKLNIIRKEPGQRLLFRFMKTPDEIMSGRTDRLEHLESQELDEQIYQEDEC
# Chain of CRX (O43186 whole entry): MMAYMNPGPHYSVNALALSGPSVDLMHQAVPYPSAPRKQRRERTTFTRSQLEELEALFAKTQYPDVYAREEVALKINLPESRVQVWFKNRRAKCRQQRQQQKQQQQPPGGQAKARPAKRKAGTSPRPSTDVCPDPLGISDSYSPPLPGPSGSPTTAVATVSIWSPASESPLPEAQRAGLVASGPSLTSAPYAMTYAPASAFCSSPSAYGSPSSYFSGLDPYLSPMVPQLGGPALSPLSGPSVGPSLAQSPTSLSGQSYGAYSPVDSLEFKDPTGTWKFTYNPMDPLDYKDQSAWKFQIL
# Chain of ELF4 (Q99607 whole entry): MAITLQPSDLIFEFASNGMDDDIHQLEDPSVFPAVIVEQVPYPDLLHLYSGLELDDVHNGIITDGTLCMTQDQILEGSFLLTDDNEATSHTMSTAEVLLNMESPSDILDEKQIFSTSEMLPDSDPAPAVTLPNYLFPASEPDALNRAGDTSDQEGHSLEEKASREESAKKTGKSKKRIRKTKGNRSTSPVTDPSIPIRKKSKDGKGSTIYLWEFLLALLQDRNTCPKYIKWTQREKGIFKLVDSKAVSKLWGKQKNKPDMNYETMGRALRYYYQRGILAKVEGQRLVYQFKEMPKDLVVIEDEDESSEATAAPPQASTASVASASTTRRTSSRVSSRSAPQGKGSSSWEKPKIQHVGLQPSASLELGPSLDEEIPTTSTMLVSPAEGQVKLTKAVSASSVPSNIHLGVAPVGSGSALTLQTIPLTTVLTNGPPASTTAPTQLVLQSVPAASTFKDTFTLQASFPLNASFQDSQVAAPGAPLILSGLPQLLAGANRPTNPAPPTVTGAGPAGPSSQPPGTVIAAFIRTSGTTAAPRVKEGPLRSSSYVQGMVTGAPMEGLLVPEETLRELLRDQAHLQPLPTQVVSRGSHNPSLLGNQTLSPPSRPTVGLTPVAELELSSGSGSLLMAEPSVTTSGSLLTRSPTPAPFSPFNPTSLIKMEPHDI
# Chain of HSF1 (Q00613 whole entry): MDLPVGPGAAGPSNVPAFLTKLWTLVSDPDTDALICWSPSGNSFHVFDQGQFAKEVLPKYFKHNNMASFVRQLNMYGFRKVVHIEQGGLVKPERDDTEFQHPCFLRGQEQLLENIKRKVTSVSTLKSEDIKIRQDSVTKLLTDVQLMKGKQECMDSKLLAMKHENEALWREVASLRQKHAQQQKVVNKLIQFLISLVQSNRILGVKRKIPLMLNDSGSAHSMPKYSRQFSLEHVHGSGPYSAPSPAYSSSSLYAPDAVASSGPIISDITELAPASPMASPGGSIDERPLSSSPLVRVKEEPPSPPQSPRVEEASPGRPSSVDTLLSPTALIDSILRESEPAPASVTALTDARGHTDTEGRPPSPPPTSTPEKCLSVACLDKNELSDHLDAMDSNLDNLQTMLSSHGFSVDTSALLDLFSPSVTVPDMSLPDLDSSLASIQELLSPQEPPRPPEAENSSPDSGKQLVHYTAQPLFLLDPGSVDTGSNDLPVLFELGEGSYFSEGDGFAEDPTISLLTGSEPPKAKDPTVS
# Chain of ETV5 (P41161 whole entry): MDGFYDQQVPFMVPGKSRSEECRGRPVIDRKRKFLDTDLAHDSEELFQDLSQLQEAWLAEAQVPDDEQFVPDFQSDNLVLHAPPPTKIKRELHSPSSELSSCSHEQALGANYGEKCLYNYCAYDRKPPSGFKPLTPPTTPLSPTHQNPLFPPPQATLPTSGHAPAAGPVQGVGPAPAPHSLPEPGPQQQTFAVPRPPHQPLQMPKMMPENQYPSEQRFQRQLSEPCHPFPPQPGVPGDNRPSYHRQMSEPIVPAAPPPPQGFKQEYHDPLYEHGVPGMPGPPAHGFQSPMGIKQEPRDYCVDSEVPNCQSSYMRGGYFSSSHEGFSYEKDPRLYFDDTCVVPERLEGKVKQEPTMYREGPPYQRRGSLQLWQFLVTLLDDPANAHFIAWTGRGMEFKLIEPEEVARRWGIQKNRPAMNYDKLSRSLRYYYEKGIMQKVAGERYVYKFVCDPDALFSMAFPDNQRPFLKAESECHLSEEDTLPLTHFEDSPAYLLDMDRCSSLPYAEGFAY
# Chain of ETV1 (P50549 whole entry): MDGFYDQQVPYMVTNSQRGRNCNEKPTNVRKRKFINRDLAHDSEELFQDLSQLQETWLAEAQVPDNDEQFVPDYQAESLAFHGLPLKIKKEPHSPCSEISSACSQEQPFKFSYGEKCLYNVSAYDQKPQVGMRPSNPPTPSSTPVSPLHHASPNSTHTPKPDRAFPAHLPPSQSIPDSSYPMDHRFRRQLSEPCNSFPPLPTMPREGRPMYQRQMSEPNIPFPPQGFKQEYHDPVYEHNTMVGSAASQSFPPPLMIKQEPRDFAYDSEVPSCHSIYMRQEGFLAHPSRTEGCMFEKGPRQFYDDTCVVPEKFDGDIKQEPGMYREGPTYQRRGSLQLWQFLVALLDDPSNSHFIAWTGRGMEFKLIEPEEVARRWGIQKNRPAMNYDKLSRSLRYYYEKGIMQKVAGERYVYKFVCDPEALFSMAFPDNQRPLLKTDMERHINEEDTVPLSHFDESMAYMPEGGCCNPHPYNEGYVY
sequence,measurement,setting,value
GAATAA,binding signal,[1],"1.08 fold enrichment (6-mer frequency, TF over GST control)"
same,binding signal,[2],"1.09 fold enrichment (6-mer frequency, TF over GST control)"
same,binding signal,[3],"1.62 fold enrichment (6-mer frequency, TF over GST control)"
same,binding signal,[4],"1.17 fold enrichment (6-mer frequency, TF over GST control)"
same,binding signal,[5],"1.13 fold enrichment (6-mer frequency, TF over GST control)"
same,binding signal,[6],"1.04 fold enrichment (6-mer frequency, TF over GST control)"
same,binding signal,[7],"1.13 fold enrichment (6-mer frequency, TF over GST control)"
same,binding signal,[8],"1.12 fold enrichment (6-mer frequency, TF over GST control)"
same,binding signal,[9],"1.57 fold enrichment (6-mer frequency, TF over GST control)"
same,binding signal,[10],"1.03 fold enrichment (6-mer frequency, TF over GST control)"
same,binding signal,[11],"1.23 fold enrichment (6-mer frequency, TF over GST control)"
same,binding signal,[12],"1.15 fold enrichment (6-mer frequency, TF over GST control)"
same,binding signal,[13],"1.09 fold enrichment (6-mer frequency, TF over GST control)"
same,binding signal,[14],"1.09 fold enrichment (6-mer frequency, TF over GST control)"
same,binding signal,[15],"1.07 fold enrichment (6-mer frequency, TF over GST control)"
same,binding signal,[16],"1.05 fold enrichment (6-mer frequency, TF over GST control)"
same,binding signal,[17],"1.06 fold enrichment (6-mer frequency, TF over GST control)"
same,binding signal,[18],"1.16 fold enrichment (6-mer frequency, TF over GST control)"

# — article PMC7862700, “An all-to-all approach to the identification of sequence-specific readers for epigenetic DNA modifications on cytosine”
